Compound activity: PubChem BioAssay, National Center for Advancing Translational Sciences (NCATS)
Epigenetic derep – epigenetic control regulation, reporter derepression | murine LDR cells, GFP reporter derepression, 30 h | Potency, µM (top dose mostly 53.9 µM), inactives show at the highest dose GFP activation, actives largely listed as activators | 0.2% of 280,000 active | AID 1865; further: % of control where 0% means no effect; nearly all actives have a fitted effect of over 60% in size
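Reporter derepression read as number of fluorescent GFP-positive objects, 20-120 um in size, counted by laser-scanning cytometer. Mouse LDR line with an epigenetically silenced CMV-GFP locus; compound incubation 30 h, 37 C.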
ClpP mod – qHTS Assay for Activators of ClpP; ATP-dependent Clp protease proteolytic subunit (Bacillus subtilis (strain 168)), P80244; purified B. subtilis ClpP, FRET peptide cleavage, 20 min; Potency, µM (highest dose often 57.5 µM), without a hit: at the top dose activity change, negative = active; 1.9% of 340,000 active; AID 651965, 2013; active means well fitted falling curve with a large enough effect; inconclusive means small, poorly fitted or top-dose-only effect; inactive means no such curve, though single readings can be large or run the other way; further: the source files actives as falling curves though it sought activators and does not explain the sign; nearly all actives have a fitted effect of over 65% in size
Target sequence (P80244 whole entry, looked up): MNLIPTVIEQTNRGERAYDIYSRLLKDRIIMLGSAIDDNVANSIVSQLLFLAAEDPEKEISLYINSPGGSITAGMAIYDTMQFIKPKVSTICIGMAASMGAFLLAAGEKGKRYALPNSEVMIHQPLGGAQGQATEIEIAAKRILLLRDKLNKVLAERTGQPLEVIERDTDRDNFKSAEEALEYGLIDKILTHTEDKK
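ClpP 10 microg/mL final, pH 8 Tris/KCl buffer with BSA, glycerol, Tween-20; compound pinned in; FRET-FV substrate; RT 20 min; Ex320/Em430; ΔFRET vs ADEP 5.8 microM, DMSO, no enzyme.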
PINK1 modulator – PINK1 expression modulation; 0.2% of 410,000 active; Potency, µM (top dose mostly 76.6 µM), for inactives: at the top dose activation (PINK1 increase), usual class: activators; PINK1 immunofluorescence, high-content cytometry, 24 h; active means well fitted activation curve with a large enough effect; inconclusive means small, poorly fitted or top-dose-only effect; cell line not stated here; further: % of control where 0% means no effect; nearly all actives have a fitted effect of over 65% in size
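Stable cell line treated 24 h with compounds at 5 concentrations (CCCP controls), then fixed and immunostained for PINK1 plus nuclear and cell stains; PINK1 immunofluorescence quantified by laser-scanning microplate cytometry.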
VP16 counter – Gal4-VP16 reporter inhibition counter-screen. Drosophila S2 Gal4-VP16 UAS-luciferase, luminescence, 20 h. Potency, µM (titrated, usually from 53.6 µM), for inactives: top-dose activity, negative = inhibition, usual class: inhibitors. 3.5% of 310,000 active;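 further: Gal4-VP16 expression switched on by copper sulfate through the metallothionein promoter; on the % scale 0 is the no-effect control and ±100 the full control effect; nearly all actives have a fitted effect of over 50% in size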
RORgamma inh – blocks mouse ROR gamma transcriptional activity; Drosophila S2 Gal4-RORgamma UAS-luciferase reporter, 20 h; Potency, µM (titrated, usually from 53.6 µM), inactives show top-dose activity change, negative = inhibition, actives largely listed as inhibitors; 5.4% of 310,000 active; AID 2551; further: on the % scale 0 is the no-effect control and ±100 the full control effect; nearly all actives have a fitted effect of over 60% in size
Target sequence (P51450 whole entry, looked up, the tested form may be a part): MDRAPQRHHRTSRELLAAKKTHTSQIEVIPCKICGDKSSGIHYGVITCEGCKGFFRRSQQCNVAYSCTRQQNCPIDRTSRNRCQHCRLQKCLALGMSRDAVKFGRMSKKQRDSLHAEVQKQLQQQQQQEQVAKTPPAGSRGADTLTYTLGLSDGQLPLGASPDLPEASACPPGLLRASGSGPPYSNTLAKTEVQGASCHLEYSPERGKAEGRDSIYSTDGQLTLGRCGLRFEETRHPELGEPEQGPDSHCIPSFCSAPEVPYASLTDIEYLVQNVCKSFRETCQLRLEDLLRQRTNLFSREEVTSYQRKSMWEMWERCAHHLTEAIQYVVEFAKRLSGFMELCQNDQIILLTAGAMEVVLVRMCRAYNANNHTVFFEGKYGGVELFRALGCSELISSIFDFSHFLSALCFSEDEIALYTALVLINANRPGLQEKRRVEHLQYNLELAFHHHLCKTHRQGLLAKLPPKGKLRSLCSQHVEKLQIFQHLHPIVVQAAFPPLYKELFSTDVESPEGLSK
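In this cell-based reporter format, copper sulfate (700 uM final) drives Gal4–ROR gamma fusion expression from a metallothionein promoter in Drosophila Schneider cells; compounds preincubated 1 hr, reporter read after 20 hr at ambient temperature.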
Sfp inh – Sfp phosphopantetheinyl transferase inhibition | Potency, µM, for the others: largest response in the series, negative = inhibition, most hits filed as inhibitors | AID 1490 | Biochemical Sfp PPTase activity, qHTS | 3.5% of 310,000 active;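 further: the enzyme is Sfp with the accession as filed and its product quenches rhodamine fluorescence; 0% = enzyme reaction without inhibitor and -100% = no enzyme wells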
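With Hepes-Na pH 7.6 buffer containing 10 mM MgCl2, Sfp (15 nM) modified BHQ-2-YbbR (12.5 uM) using rhodamine-CoA (5 uM). Two reads 30 minutes apart at 525/598 nm yielded each well's rate.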
The depositor's hits bear a star; ? = inconclusive; · = not tested or not shown; ! = repeats disagree; [ ] = remark or other dose. In the library only some 8.1% were active in any assay of this set; here they are far more common. Unless noted, the call rests on the fitted dose curve; in most records, active means well fitted curve in the direction sought with a large enough effect; inconclusive means small, poorly fitted or top-dose-only effect, or another doubt; inactive means no such curve, though single readings can be large; an effect the other way counts as inactive or inconclusive. Potency means the concentration at half of the fitted maximal effect.

SMILES	Epigenetic derep	ClpP mod	PINK1 modulator	VP16 counter	RORgamma inh	Sfp inh
Cc1ccccc1C1(CC(=O)N2CCCCC2C)CC(=O)N(Cc2cccnc2)C1=O (stereo unspecified)	·	·	-1%	·	·	·
COc1ccccc1CN(C)CC(=O)c1c(C)[nH]c2ccccc12	·	-18%	0%	·	·	·
COc1ccc(-c2nc3ccccc3s2)cc1	-1%	4%	3%	?	8.9µM*	5%
CN1CC=C2C(C#N)=C(N)C(C#N)(C#N)[C@H](c3ccoc3)[C@H]2C1	-4%	32µM*	40µM*	-5%	-4%	0%
CCOC(=O)C1=C(CSc2nc(-c3ccccc3)ccc2C#N)OC(N)=C(C#N)C1c1ccccc1 (stereo unspecified)	4%	10%	0%	22%	0%	-28%
CC1=C(C(=O)OC2CCCCC2)C(c2cccs2)n2c(nc3ccccc32)N1 (stereo unspecified)	-1%	4%	29%	?	4.5µM*	-1%
COC(=O)c1sc(NC(=S)NC(=O)c2cc(OC)c(OC)c(OC)c2)nc1C	·	1%	2%	-21%	10µM*	-17%
O=C(CCCN1C(=O)/C(=C/c2ccccc2Cl)SC1=S)NNC(=O)c1ccccc1Cl	1%	10%	2%	2.8µM*	1µM*	-17%
CC(Cc1ccccc1)NC(=S)CN1CCCC1=S (stereo unspecified)	-1%	-3%	1%	?	8.9µM*	14%
CN(C)c1ccc(-c2nn3c(-c4ccc(Cl)cc4)nnc3s2)cc1	-7%	?	1%	-3%	1%	-5%
CSc1cccc(NC(=S)NC(=O)CCc2ccccc2)c1	·	-1%	2%	8.9µM*	3.2µM*	9%
O=Nc1ccc(NOC(=O)c2ccc(Br)cc2)cc1	3%	·	·	2%	20%	19%
CCn1c(CN2c3ccccc3Sc3ccccc32)n[nH]c1=S	-2%	·	0%	?	2.8µM*	3%
CN(C)c1ccc(/C=C/c2cc[n+](C)c3ccc4ccccc4c23)cc1	·	1%	4.5µM*	·	·	·
CCOC(=O)Cc1csc(NC(=O)c2ccc(C)cc2)n1	-4%	·	3%	-4%	-14%	10%
CCOC(=O)c1sc2nc(C)cc(C)c2c1N	-2%	28µM*	0%	·	2%[0.365 µM]	-8%
C=CCC(O)c1ccccc1 (stereo unspecified)	0%	·	·	2%	11%	16%
CN(C)c1ccc(/C=N/NC(=O)CCCO)cc1	-1%	·	4%	6%	6%	-1%
CCOc1cccc(C2C=C(c3ccc4c(c3)OCO4)NC(c3ccccc3Cl)N2)c1O (stereo unspecified)	·	2%	0%	·	·	·
C=CCNC(=O)CN1CCC(NC(=O)c2ccco2)CC1	2%	·	2%	-2%	11%	3%
CCOC(=O)c1[nH]c2ccccc2c1NC(=O)CCN1CCN(C(=O)OCC)CC1	-2%	22µM*	0%	-1%	18%	8%
O=C(NCc1ccccc1)NC1CC2CCC(C1)N2Cc1ccco1 (stereo unspecified)	-1%	1%	1%	-9%	-3%	13%
O=C(COn1nnc2ccc(C(F)(F)F)cc21)Nc1nnc(-c2ccccc2)o1	1%	-1%	0%	4.5µM*	7.1µM*	7%
COc1ccc(C2=Nn3c(nnc3-c3cc(OC)ccc3OC)SC2)cc1	·	·	·	-3%	11%	0%
N#C/C(=C/c1ccc(N2CCCCC2)o1)C(=O)Nc1ccc2ccccc2c1	2.5µM*	-2%	7.1µM*	1%	?	-16%
SMILES	Epigenetic derep	ClpP mod	PINK1 modulator	VP16 counter	RORgamma inh	Sfp inh
C#C[C@@]1(O)CC[C@@H]2[C@H]3CCC4=C/C(=N\O)CC[C@H]4[C@@H]3CC[C@]21CC	·	·	·	-23%	-13%	-9%
CCCCCNc1nc2c(-c3ccccc3)nnn2c2ccccc12	1%	-5%	0%	·	·	·
COC(=O)C1=CN(C(C)C)C=C(C(=O)OC)C1c1cc2c(cc1Br)OCO2	-6%	32µM*	-3%[38.3 µM]	2%	18%	-7%
CCn1c(NC(=O)C2CCCCC2)nc2ccccc21	-1%	0%	0%	0.89µM*	0.35µM*	1%
CCN(CC)c1ccc(N=Cc2ccccc2[N+](=O)[O-])cc1	8%	-29%	6%	-22%	7%	50µM*
O=C(NCc1ccc(/C=c2\sc3n(c2=O)CCN=3)o1)C(=O)Nc1ccccc1	-6%	·	·	-21%	0%	22µM*
CCOC(=O)C1=C(C)N(C)C(=S)NC1c1ccc(Cl)cc1Cl (stereo unspecified)	0%	-2%	1%	7.9µM*	7.1µM*	-7%
Nc1nc(CN2CCCCCC2)nc(Nc2ccccc2)n1	-2%	-2%	-1%	-1%[0.365 µM]	-30%	-13%
CC(=O)c1ccc(NC(=O)c2c(C)nn(-c3ccccc3)c2Cl)cc1	0%	·	1%	?	11µM*	-14%
Oc1ccccc1C1C=C(c2ccc3c(c2)OCO3)NC(c2cccc(F)c2)N1 (stereo unspecified)	·	·	-1%	·	·	·
CCOC(=O)c1c(NC(=O)CSc2nnc(C)s2)sc2c1CCN(C)C2	0%	9%	23%	-1%	-8%	18µM*
COC(=O)c1cnn2c(C)c(Cc3c(C)cc(C)cc3C)c(C)nc12	0%	-18%	1%	·	·	·
COC(=O)c1c(NC(=O)c2ccccc2)sc2c1CC(C)(C)NC2(C)C	0%	0%	1%	16%	4%	16%
CCc1ccc2occ(CC(=O)Nc3c(C(=O)c4ccccc4)oc4ccccc34)c2c1	-2%	22µM*	-1%	·	·	·
COc1ccccc1C1=NN(C2=NN=C(N)Cc3ncnn32)C(O)(C(F)(F)F)C1 (stereo unspecified)	1%	4%	5%	-7%	?	12%
C=CCNc1nc(Cl)nc(Nc2ccc([N+](=O)[O-])cc2)n1	-1%	·	1%	3%	28%	-2%
O=C(O)/C=C/C(=O)c1c(-c2ccccc2)[nH]c2ccccc12	·	2%	1%	?	14µM*	-18%
Cc1ccc(-c2cnc(NCc3c(F)cccc3Cl)n2C)cc1	0%	-26%	5%	·	·	·
Cc1ccc(C(=O)N/N=C/c2ccc([N+](=O)[O-])s2)cc1	1%	-1%	2%	1.3µM*	0.71µM*	-2%
